In PubChem BioAssay one finds composite z-score and z-score data, which are given here for five molecules.

A short description of experiment [1]: small molecules captured by biotinylated probe aFSTL3 – biochemical, small-molecule microarray, fluorescence 635/667, stem cell growth factor project, primary screen (AID 1064).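 Also: measures binding of the biotinylated anti-FSTL3 antibody to printed compounds.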 The conditions noted are these: higher = more signal.
The nature of experiment [2]: binders from COS7 lysate, DM2A8 probe, primary screen, torsin A project, cell lysate, small-molecule microarray, fluorescence 635/667 (AID 1065). Conditions: higher = more signal, COS7 lysate expressing mutant human TOR1A.
The nature of experiment [3]: small molecules captured by biotinylated probe aFGF2 – biochemical, small-molecule microarray, fluorescence 635/667, stem cell growth factor project, primary screen (AID 1067).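 Also: measures binding of biotinylated aFGF2 protein to printed compounds on slides; z-score merges feature fluorescence and signal-to-noise across triplicate slides.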 The conditions noted are these: higher = more signal.
The nature of experiment [4]: small molecules captured by biotinylated probe aFGF10 – biochemical, small-molecule microarray, fluorescence 635/667, stem cell growth factor project, primary screen (AID 1071).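 Also: score merges 667 nm spot intensity and signal to noise from triplicate slides.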 Conditions: higher = more signal.
The target of experiment [5] is Neurogenic locus notch homolog protein 2 (Homo sapiens) (UniProt Q04721). Briefly: small molecules binding Notch2 protein – biochemical, small-molecule microarray, 635 nm fluorescence, stem cell growth factors, primary screen (AID 1073). The conditions noted are these: higher = more signal.
For experiment [6], the target named is Pro-neuregulin-1, membrane-bound isoform (Homo sapiens) (UniProt Q02297). Briefly: small molecules binding neuregulin-1 protein – biochemical, small-molecule microarray, fluorescence 635/667, psychiatric disease protein project, primary screen (AID 1075).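 Also: score combines 667 nm spot fluorescence with signal to noise.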 Conditions: NRG1 binding, 635 nm fluorescence, higher = more signal.
Experiment [7] concerns Neuregulin-1 EGF-like domain. Briefly: small molecules binding NRG1 EGF domain – biochemical, small-molecule microarray, 635 nm fluorescence, primary screen (AID 1081).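 Also: binding of the protein to compounds printed on small-molecule microarray slides.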 Conditions: higher = more signal.
Experiment [8] is described as follows: FRG1 expression reporter modulators in myotubes – cell-based, C2C12 myotubes, firefly/Renilla luciferase, luminescence, FRG1 inhibition for FSHD, primary screen (AID 1084). The conditions noted are these: FRG1 promoter luciferase, higher = more signal, called active from +8 up or from −8 down.
Experiment [9] is described as follows: small molecules captured by biotinylated probe aFST – biochemical, small-molecule microarray, fluorescence 635/667, stem cell growth factor project, primary screen (AID 1086).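 Also: score merges 667 nm fluorescence with signal-to-noise of each printed compound spot.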 Conditions: higher = more signal.
A short description of experiment [10]: binders of probe aHhip on microarray, primary screen, stem cell growth factor project, biochemical, small-molecule microarray, fluorescence 635/667 (AID 1087).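 Also: score merges spot fluorescence at 667nm with spot signal to noise ratio.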 The conditions noted are these: higher = more signal.
Experiment [11] has as its system PRMT1 (protein arginine N-methyltransferase 1). As to the kind of experiment: small molecules binding arginine methyltransferase PRMT1 – biochemical, small-molecule microarray, 635 nm fluorescence, primary screen (AID 1088).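 Also: binding of Prmt1 protein to compounds spotted on small-molecule microarray slides.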 Conditions: higher = more signal.
Experiment [12] is described as follows: growth effects on S. cerevisiae YJM789 – YJM789 clinical isolate, OD600, 24 h, basal, primary screen (AID 1089).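 Also: growth of clinical yeast isolate S. cerevisiae YJM 789 seeded 1000 cells per well; test concentration not given here.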 Conditions: higher = more signal, called active from +8 up or from −8 down.
The nature of experiment [13]: S. pombe growth modifiers, basal conditions – strain 972, OD600, 24 h, no modulator, primary screen (AID 1090).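 Also: basal condition with compound alone and no growth modifier present; test concentration not given here.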 The conditions noted are these: S. pombe 972 growth, higher = more signal, called active from +8 up or from −8 down.
Experiment [14] can be described thus: budding yeast growth modifiers under rapamycin – strain BY4716, OD600, 96 h, primary screen (AID 1091). Also: test concentration not given here. The conditions noted are these: S. cerevisiae BY4716 + rapamycin, higher = more signal, called active from +8 up or from −8 down.
For experiment [15], the target named is Torsin-1A-interacting protein 2 (Homo sapiens) (UniProt Q8NFQ8). Briefly: small molecules binding lysate-expressed LULL1 – cell lysate, human LULL1 lysate, 635/667 nm fluorescence, primary screen (AID 1092).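 Also: probe is lysate of COS7 cells overexpressing human LULL1; score merges per-feature 667 nm fluorescence with signal-to-noise.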 Conditions: small-molecule microarray, hLULL1 lysate binding, 635 nm fluorescence; higher = more signal.
A short description of experiment [16]: optical density change of DRC41 E. coli – strain DRC41, OD650, 24 h, E. coli filamentation project, primary screen (AID 1093).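 Also: MC1000 strain lacking acrAB efflux and sulA so SOS filamentation is blocked; test concentration not given here.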 Conditions: E. coli DRC41 growth, higher = more signal, called active from +8 up or from −8 down.
Experiment [17] can be described thus: probe aLefty2 binding to arrayed compounds – biochemical, biotinylated probe, 635/667 nm fluorescence, primary screen (AID 1094).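 Also: score merges spot fluorescence near 667 nm with spot signal-to-noise ratio.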 The conditions noted are these: small-molecule microarray, higher = more signal.
In experiment [18] the test system is Noggin (protein binding on small-molecule microarray). As to the kind of experiment: small molecules binding Noggin protein – biochemical, 635/667 nm fluorescence, primary screen (AID 1095).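 Also: score merges 667 nm feature fluorescence with signal to noise over triplicate slides.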 The conditions noted are these: 635 nm fluorescence, higher = more signal.
The target of experiment [19] is Neurogenic locus notch homolog protein 3 (Homo sapiens) (UniProt Q9UM47). Briefly: small molecules binding NOTCH3 protein – biochemical, 635/667 nm fluorescence, primary screen (AID 1096). Conditions: small-molecule microarray, 635 nm fluorescence, higher = more signal.
A short description of experiment [20]: probe aEGFR binding to arrayed compounds – biochemical, biotinylated probe, 635/667 nm fluorescence, primary screen (AID 1097).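 Also: probe is a biotinylated anti-EGFR antibody binding compounds printed on slides; score combines fluorescence near 667 nm and signal to noise of each spot.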 The conditions noted are these: small-molecule microarray, higher = more signal.

Calls of active or inactive are those of the source.

Chain of Neurogenic locus notch homolog protein 2 (Homo sapiens) (Q04721 whole entry, looked up, canonical isoform): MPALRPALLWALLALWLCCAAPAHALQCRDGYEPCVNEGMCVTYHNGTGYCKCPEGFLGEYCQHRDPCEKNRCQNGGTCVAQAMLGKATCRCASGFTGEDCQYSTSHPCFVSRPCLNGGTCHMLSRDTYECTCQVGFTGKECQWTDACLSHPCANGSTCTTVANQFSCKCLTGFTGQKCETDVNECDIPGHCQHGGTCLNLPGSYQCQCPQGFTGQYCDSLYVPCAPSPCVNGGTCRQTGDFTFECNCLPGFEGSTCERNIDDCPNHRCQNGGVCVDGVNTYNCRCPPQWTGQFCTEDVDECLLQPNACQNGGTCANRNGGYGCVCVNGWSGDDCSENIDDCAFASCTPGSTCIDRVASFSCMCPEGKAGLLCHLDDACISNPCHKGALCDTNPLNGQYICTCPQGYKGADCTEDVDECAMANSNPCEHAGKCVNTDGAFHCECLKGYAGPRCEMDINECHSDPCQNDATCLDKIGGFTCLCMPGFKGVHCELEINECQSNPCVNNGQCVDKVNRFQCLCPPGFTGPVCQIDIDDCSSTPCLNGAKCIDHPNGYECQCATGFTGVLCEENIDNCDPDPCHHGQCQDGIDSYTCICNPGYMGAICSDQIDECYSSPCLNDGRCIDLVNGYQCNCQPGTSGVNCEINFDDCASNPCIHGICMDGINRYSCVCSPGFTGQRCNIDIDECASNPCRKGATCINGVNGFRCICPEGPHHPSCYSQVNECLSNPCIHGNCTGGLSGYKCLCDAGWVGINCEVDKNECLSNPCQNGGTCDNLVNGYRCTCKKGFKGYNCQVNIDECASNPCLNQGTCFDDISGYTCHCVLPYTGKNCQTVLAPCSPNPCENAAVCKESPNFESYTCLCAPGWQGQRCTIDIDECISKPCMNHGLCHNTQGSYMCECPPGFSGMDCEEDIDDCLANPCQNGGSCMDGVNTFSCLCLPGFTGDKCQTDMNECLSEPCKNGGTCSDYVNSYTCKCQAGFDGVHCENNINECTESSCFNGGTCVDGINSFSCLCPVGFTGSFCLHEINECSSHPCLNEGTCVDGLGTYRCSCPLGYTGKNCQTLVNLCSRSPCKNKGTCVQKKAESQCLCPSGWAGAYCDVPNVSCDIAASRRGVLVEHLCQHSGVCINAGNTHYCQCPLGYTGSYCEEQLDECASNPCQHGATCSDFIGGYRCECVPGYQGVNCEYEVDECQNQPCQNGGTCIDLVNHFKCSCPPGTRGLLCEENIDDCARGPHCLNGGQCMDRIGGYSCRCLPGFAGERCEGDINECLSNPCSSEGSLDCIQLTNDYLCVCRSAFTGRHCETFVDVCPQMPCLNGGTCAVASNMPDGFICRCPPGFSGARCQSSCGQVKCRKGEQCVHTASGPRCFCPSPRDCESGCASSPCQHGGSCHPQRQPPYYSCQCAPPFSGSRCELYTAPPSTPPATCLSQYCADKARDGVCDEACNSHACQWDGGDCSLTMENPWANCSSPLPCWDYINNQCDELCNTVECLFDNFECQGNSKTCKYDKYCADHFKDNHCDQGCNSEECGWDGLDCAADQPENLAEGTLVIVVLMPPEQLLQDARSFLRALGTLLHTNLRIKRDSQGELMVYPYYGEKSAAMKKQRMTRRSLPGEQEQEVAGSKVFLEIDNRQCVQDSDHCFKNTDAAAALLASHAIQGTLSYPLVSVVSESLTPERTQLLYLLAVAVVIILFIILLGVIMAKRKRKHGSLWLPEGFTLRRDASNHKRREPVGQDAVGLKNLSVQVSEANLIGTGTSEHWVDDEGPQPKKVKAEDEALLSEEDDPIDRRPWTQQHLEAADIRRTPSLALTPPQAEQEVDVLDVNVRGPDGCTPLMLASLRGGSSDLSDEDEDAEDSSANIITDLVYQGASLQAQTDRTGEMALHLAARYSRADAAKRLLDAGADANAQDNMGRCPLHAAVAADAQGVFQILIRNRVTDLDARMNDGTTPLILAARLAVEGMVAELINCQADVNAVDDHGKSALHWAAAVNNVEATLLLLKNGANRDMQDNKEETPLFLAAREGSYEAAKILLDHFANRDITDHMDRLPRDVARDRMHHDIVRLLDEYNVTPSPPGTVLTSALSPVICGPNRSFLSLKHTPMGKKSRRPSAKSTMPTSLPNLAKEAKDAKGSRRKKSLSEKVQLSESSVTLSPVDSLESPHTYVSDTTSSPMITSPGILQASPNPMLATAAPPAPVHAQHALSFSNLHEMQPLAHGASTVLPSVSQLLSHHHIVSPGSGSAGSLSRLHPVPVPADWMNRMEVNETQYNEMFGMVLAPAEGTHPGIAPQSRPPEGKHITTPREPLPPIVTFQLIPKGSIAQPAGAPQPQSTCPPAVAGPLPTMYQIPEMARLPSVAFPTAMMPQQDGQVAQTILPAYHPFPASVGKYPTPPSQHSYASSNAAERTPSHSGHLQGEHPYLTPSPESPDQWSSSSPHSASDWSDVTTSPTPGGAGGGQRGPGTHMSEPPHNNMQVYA
Chain of Pro-neuregulin-1, membrane-bound isoform (Homo sapiens) (Q02297 whole entry, looked up, the tested form may be a part, canonical isoform): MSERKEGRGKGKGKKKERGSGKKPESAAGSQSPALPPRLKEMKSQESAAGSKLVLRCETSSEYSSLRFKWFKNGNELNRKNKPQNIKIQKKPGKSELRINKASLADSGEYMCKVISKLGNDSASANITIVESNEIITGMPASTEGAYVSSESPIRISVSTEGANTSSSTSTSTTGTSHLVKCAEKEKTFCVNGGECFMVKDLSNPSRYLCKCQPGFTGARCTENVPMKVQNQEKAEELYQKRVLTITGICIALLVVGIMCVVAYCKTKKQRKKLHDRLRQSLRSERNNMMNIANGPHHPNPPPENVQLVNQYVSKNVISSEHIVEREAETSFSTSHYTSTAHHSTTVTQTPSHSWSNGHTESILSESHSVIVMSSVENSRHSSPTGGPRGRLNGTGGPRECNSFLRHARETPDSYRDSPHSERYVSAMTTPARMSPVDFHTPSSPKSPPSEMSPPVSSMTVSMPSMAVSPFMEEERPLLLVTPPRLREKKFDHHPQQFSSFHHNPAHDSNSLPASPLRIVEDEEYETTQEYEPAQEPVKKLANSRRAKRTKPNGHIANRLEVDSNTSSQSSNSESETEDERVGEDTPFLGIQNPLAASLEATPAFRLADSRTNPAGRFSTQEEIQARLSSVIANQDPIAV
Chain of Torsin-1A-interacting protein 2 (Homo sapiens) (Q8NFQ8 whole entry, looked up): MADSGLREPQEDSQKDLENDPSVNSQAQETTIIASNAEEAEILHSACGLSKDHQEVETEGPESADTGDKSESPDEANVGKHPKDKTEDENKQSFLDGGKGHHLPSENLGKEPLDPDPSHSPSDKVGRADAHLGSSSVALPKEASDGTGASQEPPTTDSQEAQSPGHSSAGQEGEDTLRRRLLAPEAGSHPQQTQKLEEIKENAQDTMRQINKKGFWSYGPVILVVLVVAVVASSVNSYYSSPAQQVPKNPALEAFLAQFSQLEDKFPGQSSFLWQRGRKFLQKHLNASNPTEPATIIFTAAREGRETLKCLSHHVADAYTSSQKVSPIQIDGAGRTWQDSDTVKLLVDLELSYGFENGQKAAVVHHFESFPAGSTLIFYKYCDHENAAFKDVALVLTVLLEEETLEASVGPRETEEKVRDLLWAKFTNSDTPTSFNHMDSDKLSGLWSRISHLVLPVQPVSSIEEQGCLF

As to `O=c1cccc(-c2cccc(Cl)c2)o1`, the composite z-score is -0.118 in experiment [1]; -0.341 in experiment [2]; -0.0937 in experiment [3]; 0.299 in experiment [4]; -0.0173 in experiment [5]; -0.0364 in experiment [6]. Also, the composite z-score in experiment [7] was 0.409; in experiment [9], 0.433; in experiment [10], -0.223; in [11], 0.0485; in experiment [15], 0.0149; in experiment [17], -0.0927. Besides, the composite z-score is -0.162 in experiment [18], 0.136 in [19] and -0.0304 in [20]. In addition, the z-score in experiment [8] was 2.02 (inactive); in [12], -3.86 (inactive); in experiment [13], -4.41 (inactive); in experiment [14] it was 5.45 (inactive); in experiment [16], 0.658 (inactive).
For `C=CC[C@]1(C(=O)N(C)C)N=C(c2ccc(OCCCO)cc2)O[C@H]1c1ccccc1N=[N+]=[N-]`, the composite z-score is 0.396 in experiment [1]; -0.113 in experiment [2]; 0.161 in [3]; 0.567 in [4]; 1.48 in [5]; 1.3 in experiment [6]. In addition, the composite z-score in experiment [7] was 1.2; in [9] it was 1.87; in experiment [10], -0.199; in experiment [11], 1.48; in [15], 3.2; in experiment [17], 0.285. The composite z-score was 0.464 in [18], 1.03 in [19] and 0.0651 in experiment [20]. Also, the z-score in experiment [8] is 1.52 (inactive); in experiment [12] it was 0.0061 (inactive); in experiment [13], -0.102 (inactive); in experiment [14], -0.317 (inactive); in [16], 0.394 (inactive).
For the molecule `C=CC[C@@]1(C(=O)N2CCCCC2)N=C(c2ccc(OCCCO)cc2)O[C@@H]1c1ccccc1`, the composite z-score in [1] was 1; in [2], 0.651; in [3] it was 0.0336; in experiment [4] it was 0.307; in experiment [5] it was 0.201; in experiment [6], 1.56. Besides, the composite z-score in experiment [7] was 1.19; in experiment [9], 0.688; in [10] it was 0.595; in [11], 1.56; in experiment [15], 3.06; in experiment [17], 0.361. Besides, the composite z-score was found to be 1.14 in experiment [18], 0.5 in [19] and 0.0222 in experiment [20]. Further, the z-score was -1.21 (inactive) in experiment [8]; -2.83 (inactive) in experiment [12]; -5.65 (inactive) in [13]; -1.18 (inactive) in experiment [14]; 0.868 (inactive) in experiment [16].
Turning to `C=C(COC)/C(=C/C[C@@H](OC(=O)c1ccncc1)c1ccc(OCCO)cc1)c1cnc2ccccc2c1`, the composite z-score was -0.0384 in experiment [1]; 0.651 in [2]; 0.124 in [3]; 1.15 in [4]; 1.74 in [5]; -0.578 in [6]. The composite z-score was 1.2 in [7]; 0.28 in experiment [9]; -0.0994 in experiment [10]; 1.54 in experiment [11]; 2.55 in experiment [15]; -0.0802 in [17]. Besides, the composite z-score in experiment [18] is 1.54; in experiment [19], 1.01; in [20] it was -0.0531. Also, the z-score in experiment [8] is -1.73 (inactive); in [12], -2.16 (inactive); in experiment [13], -1.05 (inactive); in experiment [14], -0.263 (inactive); in experiment [16] it was 1.12 (inactive).
Take `COc1cc(CO)cc(I)c1O[C@H]1C=C(C(=O)NCCO)C[C@@H](N(CC2CCCCC2)C(=O)c2ccc(C(F)(F)F)cc2)[C@@H]1O`: the composite z-score in [1] was -0.356; in experiment [2] it was 0.0668; in experiment [3], -0.101; in [4], 0.268; in experiment [5], 0.546; in experiment [6] it was 0.115. In addition, the composite z-score is 1.02 in experiment [7]; 0.0701 in experiment [9]; 0.12 in [10]; 1.23 in experiment [11]; 1.89 in experiment [15]; -0.166 in experiment [17]. Further, the composite z-score is 0.586 in experiment [18], 0.937 in [19] and -0.0828 in experiment [20]. Besides, the z-score in [8] is -1.85 (inactive); in experiment [12], 0.0635 (inactive); in experiment [13], -0.169 (inactive); in experiment [14], -0.0789 (inactive); in [16] it was 1.78 (inactive).
